Most compounds without a hit are left out; they make up all but 3.5% or so of the library.
mHTT CaM bind: disrupts binding of mutant huntingtin to calmodulin; AlphaScreen His-mHTT/GST-CaM binding, luminescence; inhibition, % at 15 µM; 190,000 tested, 3.6% active
Pf apPOL inh: Pf-apPOL DNA polymerase inhibition. Recombinant Pf-apPOL, molecular beacon fluorescence, 1.5 h. inhibition, % at 10 µM. 210,000 tested, 0.25% active. AID 1794808
Large screens that a line does not name were inactive. Cut-off read from the data, not from the text of the source: active = inhibition above about 50%; inactive = the rest.

CC1=Nc2c([nH]c3ccccc23)-c2cc(C)ccc2N1	mHTT CaM bind 70
CC(=O)c1ccc(NS(=O)(=O)c2ccc(N/C=C/C(=O)c3cccs3)cc2)cc1	Pf apPOL inh 60
Cc1ccccc1N=c1scc(-c2ccccc2)n1Cc1ccco1	mHTT CaM bind 73
Cc1cc(S(=O)(=O)N2CCN(CCO)CC2)ccc1F	none
Cc1ccc2nc(C3CN(C(=O)c4cc(-c5cccs5)[nH]n4)C3)[nH]c2c1	mHTT CaM bind 53
O=C(NCc1ccccn1)c1cccc(N2CCNC(c3ccccc3)C2)n1 (stereo not given)	mHTT CaM bind 85
Cn1c(=O)[nH]c(=O)c2c1nc(NC1CCCCC1)n2Cc1ccc(F)cc1	none
CC(=NCCCN1CCOCC1)c1c(-c2ccccc2)[nH]n(-c2nc3ccccc3s2)c1=O	mHTT CaM bind 51
COc1cccc(C2CC(c3ccc(Cl)cc3)=NC(C(C)C)N2)c1O (stereo not given)	none
COc1cccc(CNC(=O)c2cn3cc(C)ccc3n2)c1	none
CCN(CC)c1ccc(/C=C2/C(=O)N(c3ccc(Cl)c(C(=O)O)c3)N=C2C)cc1	mHTT CaM bind 59.0
O=C1c2cccc(N3CCCC3)c2C(=O)c2cccc(Cl)c21	mHTT CaM bind 65
COc1ccccc1NC(=O)N1CCc2cn(C)c3cccc(c23)C1	mHTT CaM bind 50.6
COc1ccc(C2=NC3(CCN(C(C)=O)CC3)NC(c3cc(Cl)ccc3O)C2)cc1 (stereo not given)	mHTT CaM bind 99
OC(COCC12CC3CC(CC(C3)C1)C2)CN1CCN(c2cccc(Cl)c2)CC1 (stereo not given)	mHTT CaM bind 99
Cc1cc(NC(=O)CN2CCC(c3nnc(-c4ccco4)o3)CC2)no1	none
Cc1ccc(S(=O)(=O)N=C2C=CC(=NS(=O)(=O)c3ccc(C)cc3)C=C2)cc1	none
CCN(C(=O)c1ccccc1[N+](=O)[O-])c1ccccc1C	none
C=C1CCN([C@@H](CC(C)C)C(=O)NCc2ccc(OC)cc2)S(=O)(=O)c2ccccc21	none
Cc1ccc(-c2noc(C3CCCN3S(=O)(=O)c3cccc(Cl)c3C)n2)cc1 (stereo not given)	none
COc1cc(C=CC(=O)c2c(-c3ccccc3)c3cc(Cl)ccc3[nH]c2=O)cc(OC)c1OC	mHTT CaM bind 100.2
Cc1c(Cc2ccccc2)[nH]c2ccccc12	mHTT CaM bind 100
Cc1nnsc1C(=O)Oc1ccc(-c2n[nH]nc2C#N)cc1	none (no result: mHTT CaM bind)
COc1ccc(C(C)NC(=O)c2cc(NC(C)=O)cc3nc(C)ccc23)cc1 (stereo not given)	mHTT CaM bind 54
O=C(NCc1ccc(-n2ccnc2)cc1)c1ccsc1	none
Cn1cnnc1SCC(=O)Nc1ccccc1	none
O=C(Nc1ccc2c(c1)OCCO2)C1CCN(c2cc(N3CCSCC3)ncn2)CC1	mHTT CaM bind 64.5
CCN1C(=O)/C(=c2/sc3nc4ccccc4n3c2=O)c2ccccc21	none
COc1ccc(C2C=C(c3ccc(F)cc3)Nc3nnnn32)c(OC)c1 (stereo not given)	none
COc1ccc(C(=O)ON=C2C=CC(=O)C=C2)cc1	mHTT CaM bind 53
O=C(Cn1nc2c(c1NC(=O)c1cnccn1)CSC2)NCc1ccco1	mHTT CaM bind 85
O=C1/C(=C/c2cc([N+](=O)[O-])ccc2Cl)Sc2ccccc21	none
COc1cccc(/C=C2\SC(NC(C)=O)=NC2=O)c1OCc1ccccc1Cl	none
COc1cccc(/C=C2\CS/C(=C\c3cccc(OC)c3OC)C2=O)c1OC	mHTT CaM bind 53
O=C(CSc1ncn[nH]1)NC1CCCCC1	none
Cc1cccc(S(=O)(=O)N2CCCC(C)(C(=O)NCc3ccc(F)cc3)C2)c1 (stereo not given)	none
O=C(Nc1ccc(C(F)(F)F)cc1)NC1CCN(c2ncc(C(F)(F)F)cc2Cl)CC1	none (no result: mHTT CaM bind)
COc1ccc(OC)c(NC(=O)c2ccc(Cl)cc2)c1	none
COc1ccccc1-c1ccc(SCC(=O)Nc2ccc3c(c2)OCCO3)nn1	none
COCCCNC(=O)C1CCN(Cc2ccc(C)o2)CC1	none
O=C(O)c1cccc(S(=O)(=O)N2CCCCCC2)c1	none
O=C(NC1CCCCC1)N1CCN(c2ccc3nnc(-c4ccco4)n3n2)CC1	none
CCCNC(=O)C1CC(c2cccc(OC)c2)=NO1 (stereo not given)	none
C=CCc1ccc(-c2ccc([N+](=O)[O-])cc2)nc1	none
COc1cc(Cl)c(C)cc1NC(=O)c1cccc(Br)c1	none
COc1ccccc1N(C(=O)C(Cl)(Cl)Cl)C1C=CS(=O)(=O)C1 (stereo not given)	none
CCc1ccc(S(=O)(=O)N=C2C=C(Nc3ccccc3)C(=O)c3ccccc32)cc1	mHTT CaM bind 93
CCN1C=C(C(=O)OCc2cccc(C)c2)C(C)=NS1(=O)=O	none
CCN(CC)CCC(c1ccc(N(C)C)cc1)c1c(OC)cc(OC)c2c(-c3ccccc3)cc(=O)oc12 (stereo not given)	mHTT CaM bind 100.2
CCOC(=O)c1cc(C#N)c2ccccn2c1=O	none (no result: mHTT CaM bind)
Cc1ccc(-c2ccc(CN3C(C)C(=O)N(Cc4cn(Cc5ccco5)nn4)CCS3(=O)=O)cc2)c(C)c1 (stereo not given)	mHTT CaM bind 84
COc1cc(OC)c2ccc(=O)oc2c1C(CC(=O)N1CCOCC1)c1ccc2c(c1)OCO2 (stereo not given)	none
COc1ccccc1-n1cnc2cc(N=Cc3ccccc3O)ccc21	none
CCCCCCN1C[C@H](n2cc(-c3ccc(F)cc3)nn2)[C@@H](O)C[C@@H]1c1ccccc1	mHTT CaM bind 60
CCC(C)NC(=O)C1CC(c2ccc(F)c(C)c2)CN(C(=O)c2ccccc2)C1 (stereo not given)	mHTT CaM bind 96
N#Cc1cccc(C(=O)NC2CCN(C(=O)C3CC3)C2)c1 (stereo not given)	none
CCOc1cc(OCC)cc(C(=O)Nc2ccccn2)c1	none
CC(c1ccccc1)N1CCN(C(=O)c2nc3ccccc3s2)CC1 (stereo not given)	none
Cc1ccc(NC(=O)N2CC(C(=O)N3CCCCC3)C3(CCOCC3)C2)c(Cl)c1 (stereo not given)	none
O=C(NCc1ccco1)C1CCN(S(=O)(=O)c2ccc(Br)cc2)CC1	none
Cc1ccc(N=C2C(=O)Nc3ccccc32)c(C)c1	none
COc1cccc(NC(=O)N2CCN(c3ccc(Nc4cc(C)ccn4)nn3)CC2)c1	mHTT CaM bind 99
CC(=O)Nc1ccc(N=Cc2ccccc2O)cc1	none
CCCNc1cc(N2CCCC(CCC(=O)Nc3ccc4c(c3)OCO4)C2)ncn1 (stereo not given)	mHTT CaM bind 51
CSc1cccc2sc(N(CCN(C)C)C(=O)c3ccc(N(C)C)cc3)nc12	none
COc1ccc(NC(=O)C2CC2)cc1OC	none
Cc1cc(C)n(-c2ccc(Nc3ccc(NC(=O)Nc4ccccc4)cc3)nn2)n1	none
CC(C)[C@H]1COCCS(=O)(=O)N1Cc1ccc(Cl)cc1	none
COc1ccc(C(OC(=O)c2ccc(OC)c(OC)c2)c2nccc3ccccc23)cc1 (stereo not given)	none
